Source: PubChem BioAssay (NCATS)
Inconclusive results are not listed. Entries that show only a call come without a potency. Active and inactive are the calls of the source. The call rests on the fitted dose curve; in most records, active means well fitted cell-killing curve with a large enough effect; inconclusive means small, poorly fitted or top-dose-only effect, or effect the other way; inactive means no such curve, though single readings can be large or run the other way.
Potency means the concentration at half of the fitted maximal effect.

Assay: qHTS of pediatric cancer cell lines to identify multiple opportunities for drug repurposing: Confirmatory screen for OHS-50 cells (AID 1347128);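 further: compound exposure lasted 48 h at 37 degrees C; nearly all actives have a fitted effect of over 55% in size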
Conditions: OHS-50 osteosarcoma cells viability; series mostly up to 45.9 µM
Description: Drug repurposing or repositioning has been offered as a strategy for drug development in oncology programs. This approach has special potential for childhood cancers and other rare or orphan diseases, where the expected return on new drug development has been a disincentive to pharmaceuticals.
In this project we exploit the poly-pharmacology of drugs to discover new indications via phenotypic screening of a panel of 19 well-characterized cell lines derived from solid tumors seen in children and adolescents. The goal is to identify approved drugs with previously unrecognized anticancer properties that has the potential to reveal new mechanisms and biological processes involved in carcinogenesis or drug resistance. We employed a titration-based paradigm (quantitative high-throughput screening or qHTS), where all compounds were tested at multiple concentrations for their effect on cell viability. Concentration-response curves (CRCs) were derived directly from the primary screen, and both potency and efficacy values were used to identify compounds with robust bioactivity profiles. We screened the NIH Chemical Genomics Center (NCGC) Pharmaceutical Collection (NPC) and Mechanism Interrogation Plate (MIPE) small molecule collections of approved and investigational compounds against these cell lines; and measured metabolically active cells after 48 hours of compound treatment as a proxy for cell viability.
Assay Submitter: Nathalia J. Martinez, National Center for Advancing Translational Sciences, National Institutes of Health, Rockville, MD, USA; email: natalia.martinez@nih.gov
[1] Shen, M et al. Quantitative high-throughput phenotypic screening of pediatric cancer cell lines identifies multiple opportunities for drug repurposing. Oncotarget 2017 Dec 19;9(4):4758-4772. PMID 29435139.
The cells were obtained from University of North Carolina (UNC), Pediatric Preclinical Testing Program (PPT), and Coriell Institute (CI).
qHTS cell viability assay:
Cells were assayed in growth media at a density of 500-1,000 cells/well. Five microliters of cells were dispensed into 1,536-well, white, solid-bottom, TC-treated plates (Greiner Bio One) using a multidrop dispenser and incubated at 37 degrees C, 5% CO2, under a humidified atmosphere for 5 hours. Twenty-three nanoliters of compounds and controls (neutral control DMSO or positive control bortezomib at final concentration of 2.3 µM) were subsequently transferred by Kalypsys pintool. For primary screens, the MIPE collection was tested at 11-point dilutions (final concentrations range from 0.78 nM to 46 µM) and the NPC collection at 8-point dilutions (final concentrations range from 0.59 nM to 46 µM). Compounds tested in follow-up screens were assayed at 11-point dilutions. Cells were incubated for 48 hours, followed by addition of 3 µL of CellTiter-Glo (Promega). After a 15 min incubation at room temperature, samples were analyzed for luminescence intensity using a ViewLux High-throughput CCD imager equipped with clear filters.
With `COc1cc(Nc2ncc3c(n2)-c2ccc(Cl)cc2C(c2c(F)cccc2OC)=NC3)ccc1C(=O)O` the Potency was “inactive”.
For `O=C(c1cc(Cc2n[nH]c(=O)c3ccccc23)ccc1F)N1CCN(C(=O)C2CC2)CC1`, the Potency was “inactive”.
With `CCN(CC)CCCC(C)Nc1ccnc2cc(Cl)ccc12` (stereo not given) the Potency was “inactive”.
With `NCCCC(N)(C(=O)O)C(F)F` (stereo not given) the Potency was “inactive”.
With `Cc1c(CN2CCN(C(=O)C(C)C)CC2)sc2c(N3CCOCC3)nc(-c3cnc(N)nc3)nc12` the Potency was 1.04 µM (active).
In the case of `Nc1nc2c(ncn2COCCO)c(=O)[nH]1`, the Potency is reported as “inactive”.
For `O=NN(CCCl)C(=O)NCCCl`, the Potency was “inactive”.
For `CNCc1ccc(-c2[nH]c3cc(F)cc4c3c2CCNC4=O)cc1`, the Potency was “inactive”.
For `Nc1nc2[nH]cc(CCc3ccc(C(=O)N[C@@H](CCC(=O)O)C(=O)O)cc3)c2c(=O)[nH]1`, the Potency was “inactive”.
For `Cn1cnc([N+](=O)[O-])c1Sc1ncnc2nc[nH]c12`, the Potency was 4.24 µM (active).
With `Cc1cn[nH]c1` the Potency was “inactive”.
For `NC(=O)c1ccc(I)c([N+](=O)[O-])c1`, the Potency was “inactive”.
With `Oc1cccc(-c2nc(N3CCOCC3)c3oc4ncccc4c3n2)c1` the Potency was 3.02 µM (active).
In the case of `COc1cccc2cc(-c3nc(C4CCC(C(=O)O)CC4)n4ncnc(N)c34)[nH]c12` (stereo not given), the Potency is reported as “inactive”.
With `CS(=O)(=O)c1ccc(C(=O)Nc2ccc(Cl)c(-c3ccccn3)c2)c(Cl)c1` the Potency was “inactive”.
With `CN1CCN(CCCN2c3ccccc3Sc3ccc(C(F)(F)F)cc32)CC1` the Potency was 20.8 µM (active).
In the case of `C[C@]1(c2nc3c(C(N)=O)cccc3[nH]2)CCCN1`, the Potency is reported as “inactive”.
In the case of `O=C(NOC[C@H](O)CO)c1ccc(F)c(F)c1Nc1ccc(I)cc1F`, the Potency is reported as “inactive”.
For `Nc1nc2ccc(OC(F)(F)F)cc2s1`, the Potency was 18.5 µM (active).
With `Cc1oncc1C(=O)Nc1ccc(C(F)(F)F)cc1` the Potency was “inactive”.
In the case of `COCC(=O)NCC=Cc1ccc2ncnc(Nc3ccc(Oc4ccc(C)nc4)c(C)c3)c2c1`, the Potency is reported as 42.7 µM (active).
For `COc1ccc(-c2ccc3c(N4CCOC[C@H]4C)nc(N4CCOC[C@H]4C)nc3n2)cc1CO`, the Potency was 2.08 µM (active).
In the case of `COc1ccc(-c2oc3cc(OC)ccc3c2C(=O)c2ccc(C#N)cc2)cc1`, the Potency is reported as “inactive”.
In the case of `CC(C=CC1=C(C)CCCC1(C)C)=CC=CC(C)=CC(=O)O`, the Potency is reported as “inactive”.
With `NC(N)=NC(=O)c1nc(Cl)c(N)nc1N` the Potency was “inactive”.
